Records with an inconclusive call do not appear. The source made the active and inactive calls. Calls follow the shape of the full dose curve. Positions of bridges follow the written chain, without caps; N, C: chain ends. Non-standard residues stand in square brackets, D forms with d. Residues, ends and D or L forms follow the SMILES beside them. hArg = N=C(N)NCCCC[C@H](N)C(=O)O; Mpa = O=C(O)CCS
Each compound was assayed against Acetylcholinesterase (Homo sapiens) (UniProt P22303) (assay: Acetylcholinesterase (AChE) small molecule antagonists: colormetric cell-based qHTS assay (AID 1347395; also: nearly all actives have a fitted effect of over 30% in size)). Details: SH-SY5Y cells AChE activity, colorimetric (Ellman); series mostly up to 115 µM; activity, negative = inhibition: at the top concentration.
Outline: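 AChE inhibition read colorimetrically via DTNB–thiocholine in SH-SY5Y cells. Compound 30 min, substrate 90 min, both 37 C.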
% is scaled to controls: 0 for no effect and ±100 for the full control effect.

Acetylcholinesterase (Homo sapiens), sequence (P22303 whole entry, looked up): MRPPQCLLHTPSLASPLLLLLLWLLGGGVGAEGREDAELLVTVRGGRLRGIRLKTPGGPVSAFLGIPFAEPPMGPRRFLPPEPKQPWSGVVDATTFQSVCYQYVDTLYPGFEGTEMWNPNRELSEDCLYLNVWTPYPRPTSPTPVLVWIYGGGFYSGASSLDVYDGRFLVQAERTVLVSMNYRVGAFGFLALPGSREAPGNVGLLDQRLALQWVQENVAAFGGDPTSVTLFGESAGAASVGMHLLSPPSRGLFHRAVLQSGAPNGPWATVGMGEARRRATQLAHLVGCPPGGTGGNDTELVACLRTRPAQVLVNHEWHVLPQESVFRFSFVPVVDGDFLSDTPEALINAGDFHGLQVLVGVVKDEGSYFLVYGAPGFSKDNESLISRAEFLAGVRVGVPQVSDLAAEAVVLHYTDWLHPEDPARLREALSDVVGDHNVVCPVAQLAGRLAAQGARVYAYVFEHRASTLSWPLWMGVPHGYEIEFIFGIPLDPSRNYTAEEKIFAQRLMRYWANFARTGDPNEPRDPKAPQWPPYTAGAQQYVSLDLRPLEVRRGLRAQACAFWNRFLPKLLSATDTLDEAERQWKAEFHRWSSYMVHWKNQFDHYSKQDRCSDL

Row | SMILES | Potency | activity, negative = inhibition | outcome
1 | CCCCC1(COC(=O)CCC(=O)O)C(=O)N(c2ccccc2)N(c2ccccc2)C1=O | inactive |  | 
2 | CC(C)Cn1cnc2c1c(=O)n(C)c(=O)n2C |  | 1.01% [at 52.9 µM] (inactive) | 
3 | CC(C)(C)C(=O)CCc1ccc(Cl)cc1 |  | 4.48% (inactive) | 
4 | COc1c(Cl)c(Cl)c(Cl)c(Cl)c1Cl | inactive |  | 
5 | CCCC(=O)O[C@]1(C(=O)CO)CC[C@H]2[C@@H]3CCC4=CC(=O)CC[C@]4(C)[C@H]3[C@@H](O)C[C@@]21C |  | 2.38% [at 52.9 µM] (inactive) | 
6 | O=C(O)c1ccc(C(=O)O)cc1 | inactive |  | 
7 | CC(=O)OCC(C)C |  | -0.0315% (inactive) | 
8 | C=CCNc1nc(NCC=C)nc(N2CCN(C(c3ccc(F)cc3)c3ccc(F)cc3)CC2)n1 |  |  | inactive
9 | CCCCNC(=S)NCCCC |  | 0.0422% (inactive) | 
10 | CC(C)(C)CC(=O)OCC(=O)[C@@]1(O)CC[C@H]2[C@@H]3CCC4=CC(=O)C=C[C@]4(C)[C@H]3[C@@H](O)C[C@@]21C |  | 0.372% [at 52.9 µM] (inactive) | 
11 | C=C(C)C(=O)OCCOCCOCCOCCOC(=O)C(=C)C |  | -1.81% (inactive) | 
12 | On1nnc2ccccc21 |  | 0.778% (inactive) | 
13 | CC(C)OC=O | inactive |  | 
14 | CCOC(/C=C(\C)CCC=C(C)C)OCC |  | -10.8% (inactive) | 
15 | Clc1ccccn1 | inactive |  | 
16 | CC(=O)CC(=O)Nc1ccc(C)cc1C |  | 0.21% (inactive) | 
17 | CC(=O)c1ccc(C)cc1 |  | 1.37% (inactive) | 
18 | Cc1cc(=O)n(-c2ccccc2)n1C | inactive |  | 
19 | O=C(O)c1ccccc1Cl |  | 7.74% (inactive) | 
20 | NC(=O)[C@@H]1CSSCCC(=O)N[C@@H](CCCCN=C(N)N)C(=O)NCC(=O)N[C@@H](CC(=O)O)C(=O)N[C@@H](Cc2c[nH]c3ccccc23)C(=O)N2CCC[C@H]2C(=O)N1 ([Mpa][hArg]GDWPC-NH2; disulfide 1-7) |  | -1.09% [at 52.9 µM] (inactive) | 
